Assay results published in PubChem BioAssay (Tox21).
Inconclusive results are not listed. Active and inactive are the calls of the source. Unless noted, calls come from the whole dose curve.

Columns and labels:
[1] = Nuclear factor erythroid 2-related factor 2/antioxidant responsive element (Nrf2/ARE) small molecule agonists: qHTS cell viability counter screen in human keratinocytes (AID 1919968; active = well fitted curve in the direction sought with a large enough effect in the repeat runs; an effect the other way counts as inactive or inconclusive; note: nearly all actives have a fitted effect of over 55% in size)
Outline: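 Seed 1,500 KeratinoSens cells per well, then incubate 5 h at 37 C/5% CO2. Add compounds in DMSO and incubate 23 h. Add CellTiter-Fluor, wait 1 h and read fluorescence.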

[2] = target: Gonadotropin-releasing hormone receptor (Homo sapiens) (UniProt P30968); test: Human gonadotropin-releasing hormone receptor (GnRHR) small molecule agonists, calcium flux assay in GnRHR-HEK293 cells (AID 1920063); note: nearly all actives have a fitted effect of over 35% in size
Gonadotropin-releasing hormone receptor (Homo sapiens), sequence (P30968 whole entry, looked up): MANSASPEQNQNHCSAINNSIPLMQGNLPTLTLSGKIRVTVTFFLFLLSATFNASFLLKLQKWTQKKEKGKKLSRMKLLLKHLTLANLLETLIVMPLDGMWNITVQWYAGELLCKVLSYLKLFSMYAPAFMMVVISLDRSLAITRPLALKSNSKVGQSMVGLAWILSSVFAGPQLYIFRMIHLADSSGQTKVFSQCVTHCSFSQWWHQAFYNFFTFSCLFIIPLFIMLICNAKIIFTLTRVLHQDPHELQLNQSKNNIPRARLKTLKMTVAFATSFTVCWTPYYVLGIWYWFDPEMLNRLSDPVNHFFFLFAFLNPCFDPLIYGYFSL
Outline: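 Cells: HEK293 stably expressing human GnRHR. Steps: overnight (18 h) culture, 1 h calcium dye loading at 37 C, compound addition, kinetic fluorescence read at 480/540 nm. Each compound tested at 15 concentrations in triplicate.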

[3] = target: KiSS-1 receptor (Homo sapiens) (UniProt Q969F8); test: Human kisspeptin (KISS1R) small molecule agonists, calcium flux assay in KISS1R-HEK293 cells (AID 1920064; active = well fitted curve in the direction sought with a large enough effect in the repeat runs; an effect the other way counts as inactive or inconclusive)
KiSS-1 receptor (Homo sapiens), sequence (Q969F8 whole entry, looked up): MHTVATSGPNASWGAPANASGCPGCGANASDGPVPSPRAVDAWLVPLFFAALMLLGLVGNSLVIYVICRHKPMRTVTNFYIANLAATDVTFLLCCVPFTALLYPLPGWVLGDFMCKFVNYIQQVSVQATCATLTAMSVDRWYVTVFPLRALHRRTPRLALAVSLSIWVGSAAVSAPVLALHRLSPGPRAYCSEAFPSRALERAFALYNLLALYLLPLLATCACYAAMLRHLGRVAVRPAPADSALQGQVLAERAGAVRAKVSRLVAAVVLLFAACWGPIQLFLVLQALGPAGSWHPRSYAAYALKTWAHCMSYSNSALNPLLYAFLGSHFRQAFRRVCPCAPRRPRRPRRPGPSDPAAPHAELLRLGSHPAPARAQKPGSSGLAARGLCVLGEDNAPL
Outline: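 Cells plated and incubated 18 h; dye added, 1 h at 37 C; compounds in DMSO pinned in; signal read at 480/540 nm every second for 3 min. Each compound tested at 15 concentrations in triplicate.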

[4] = G protein-coupled receptor (GPCR) small molecule agonists, calcium flux assay: HEK293 wild type cell line counter screen (AID 1920065)
Outline: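 Counter-screen of the Tox21 10K library for non-specific calcium release: dye-loaded cells received compounds in DMSO and were monitored by kinetic fluorescence (480/540 nm, 3 min). Fifteen concentrations, run in triplicate.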

[5] = p53 small molecule agonists, cell-based qHTS assay with human liver microsomes (AID 1963577);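 note: p53 response element beta-lactamase reporter cells with liver microsomes plus NADPH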
Outline: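 With metabolic activation: human liver microsomes (0.5 mg/mL final) plus NADPH (0.5 mg/mL final) added alongside compounds to p53RE-bla cells; 16 h 37 C exposure; beta-lactamase read by LiveBLAzer fluorescence.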

[6] = p53 small molecule agonists, cell-based qHTS assay with rat liver microsomes (AID 1963578)
Outline: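 Metabolic activation by rat liver microsomes and NADPH, each 0.5 mg/mL final, added right after compounds to p53RE-bla reporter cells (4,000/well, plated 5 h earlier). 16 h at 37 C, then LiveBLAzer substrate for 2 h at room temperature in the dark; fluorescence read-out.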

[7] = p53 small molecule agonists, cell-based qHTS assay with human liver microsomes: qHTS cell viability counter screen (AID 1963579); note: nearly all actives have a fitted effect of over 45% in size
Outline: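 Metabolic activation used human liver microsomes and NADPH, both 0.5 mg/mL final, over 16 hours at 37 C on p53RE-bla cells (4,000/well). Cytotoxicity measured by CellTiter-Glo luminescence, 30 min at room temperature.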

[8] = p53 small molecule agonists, cell-based qHTS assay with rat liver microsomes: qHTS cell viability counter screen (AID 1963580); note: nearly all actives have a fitted effect of over 45% in size
Outline: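 p53RE-bla HCT-116 cells were exposed 16 h at 37 C to compounds with rat liver microsomes (0.5 mg/mL) and NADPH (0.5 mg/mL). Viability was measured in the same wells as ATP content by CellTiter-Glo luminescence.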

[9] = p53 small molecule agonists, cell-based qHTS assay: qHTS cell viability counter screen (AID 1963581); note: nearly all actives have a fitted effect of over 45% in size
Outline: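 Cells: HCT-116 with p53 response element-driven beta-lactamase. Treatment: 16 h, 37 C, compounds in DMSO. Read: CellTiter-Glo luminescence after 30 min RT.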

[10] = target: 5-hydroxytryptamine receptor 2A (Homo sapiens) (UniProt P28223); test: 5-hydroxytryptamine receptor 2A (HTR2A) small molecule antagonists, cell-based qHTS assay (AID 1963586); note: nearly all actives have a fitted effect of over 45% in size
5-hydroxytryptamine receptor 2A (Homo sapiens), sequence (P28223 whole entry, looked up): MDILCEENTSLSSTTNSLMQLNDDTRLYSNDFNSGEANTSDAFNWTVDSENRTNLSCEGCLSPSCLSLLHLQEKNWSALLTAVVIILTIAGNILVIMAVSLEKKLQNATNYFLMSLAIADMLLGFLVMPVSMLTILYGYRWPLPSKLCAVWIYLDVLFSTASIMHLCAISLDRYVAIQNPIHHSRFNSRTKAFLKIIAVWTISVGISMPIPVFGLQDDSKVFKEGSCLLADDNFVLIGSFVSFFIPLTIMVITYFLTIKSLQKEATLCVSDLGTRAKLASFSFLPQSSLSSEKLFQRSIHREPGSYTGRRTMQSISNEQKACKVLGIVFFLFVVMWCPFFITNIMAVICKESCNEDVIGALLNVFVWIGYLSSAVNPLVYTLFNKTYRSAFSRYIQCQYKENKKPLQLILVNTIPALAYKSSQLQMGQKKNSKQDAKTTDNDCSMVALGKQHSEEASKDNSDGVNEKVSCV
Outline: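 Antagonist-mode intracellular calcium assay: DOI (4 nM) added after 5 min compound pre-incubation at room temperature to dye-loaded HTR2A-CHO cells. Fluorescence followed for 3 min, sampled every second.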

[11] = target: 5-hydroxytryptamine receptor 2A (Homo sapiens) (UniProt P28223); test: 5-hydroxytryptamine receptor 2A (HTR2A) small molecule agonists, cell-based qHTS assay (AID 1963587); note: nearly all actives have a fitted effect of over 30% in size
Outline: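 CHO cells stably expressing human HTR2A, plated 18 h, loaded with calcium dye 1 h at 37 C. Agonist mode: compounds added and intracellular calcium fluorescence recorded kinetically for 2 min at 1 sec intervals.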

[12] = target: Muscarinic acetylcholine receptor M1 (Homo sapiens) (UniProt P11229); test: Cholinergic receptor muscarinic 1 (CHRM1) small molecule antagonists, cell-based qHTS assay (AID 1963588); note: nearly all actives have a fitted effect of over 40% in size
Muscarinic acetylcholine receptor M1 (Homo sapiens), sequence (P11229 whole entry, looked up): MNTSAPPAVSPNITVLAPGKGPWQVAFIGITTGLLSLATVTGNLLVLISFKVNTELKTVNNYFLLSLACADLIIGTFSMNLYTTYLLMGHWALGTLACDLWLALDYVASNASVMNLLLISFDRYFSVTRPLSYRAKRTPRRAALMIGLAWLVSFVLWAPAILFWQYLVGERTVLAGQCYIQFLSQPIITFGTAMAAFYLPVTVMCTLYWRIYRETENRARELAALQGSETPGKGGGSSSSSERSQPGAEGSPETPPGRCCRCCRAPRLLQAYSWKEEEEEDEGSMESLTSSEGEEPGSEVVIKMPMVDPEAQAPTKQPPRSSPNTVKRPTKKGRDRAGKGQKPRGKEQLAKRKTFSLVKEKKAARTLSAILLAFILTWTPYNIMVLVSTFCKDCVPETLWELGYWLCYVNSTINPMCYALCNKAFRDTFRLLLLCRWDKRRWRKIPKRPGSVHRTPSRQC
Outline: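 CHRM1-CHO calcium-flux assay, antagonist mode. Cells were seeded 18 h, dye-loaded 1 h at 37 C and given compound for 5 min at RT, then acetylcholine was added at 50nM. FDSS fluorescence was read 3 min; 15 concentrations, three runs.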

[13] = target: Muscarinic acetylcholine receptor M1 (Homo sapiens) (UniProt P11229); test: Cholinergic receptor muscarinic 1 (CHRM1) small molecule agonists, cell-based qHTS assay (AID 1963589); note: nearly all actives have a fitted effect of over 35% in size
Outline: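 Agonist-mode qHTS in CHO cells stably carrying human muscarinic M1. Intracellular calcium is tracked by fluorescence every second after compound transfer; each compound runs at 15 concentrations in three independent runs.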

[14] = target: Beta-2 adrenergic receptor (Homo sapiens) (UniProt P07550); test: Adrenergic beta2 receptor (ADRB2) small molecule antagonists, cell-based qHTS assay (AID 1963592); note: series mostly up to about 92 µM; nearly all actives have a fitted effect of over 50% in size
Beta-2 adrenergic receptor (Homo sapiens), sequence (P07550 whole entry, looked up): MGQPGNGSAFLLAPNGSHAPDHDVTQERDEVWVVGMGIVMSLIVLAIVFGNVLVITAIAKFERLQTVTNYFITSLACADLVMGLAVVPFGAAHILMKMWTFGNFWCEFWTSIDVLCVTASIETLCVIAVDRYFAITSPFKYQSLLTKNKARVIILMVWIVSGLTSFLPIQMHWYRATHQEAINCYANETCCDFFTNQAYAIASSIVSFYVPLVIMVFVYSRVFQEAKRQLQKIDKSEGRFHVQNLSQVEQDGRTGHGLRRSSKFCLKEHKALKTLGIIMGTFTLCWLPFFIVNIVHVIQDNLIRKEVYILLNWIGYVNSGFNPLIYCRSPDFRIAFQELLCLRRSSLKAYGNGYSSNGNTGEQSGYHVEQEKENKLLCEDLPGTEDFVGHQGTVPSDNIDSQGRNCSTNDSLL
Outline: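 Cells (CHO, stable ADRB2 overexpression) incubated 18-20hr at 37C; compounds added from DMSO; agonist mix (1nM isoproterenol, 100uM IBMX, 25uM Ro-20-1724) added; 0.5hr RT; d2-cAMP and anti-cAMP-cryptate added; 1hr RT; 665/615 nm read.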

[15] = target: D(2) dopamine receptor (Homo sapiens) (UniProt P14416); test: Dopamine D2 receptor (DRD2) small molecule agonists, cell-based qHTS assay (AID 1963594); note: nearly all actives have a fitted effect of over 35% in size
D(2) dopamine receptor (Homo sapiens), sequence (P14416 whole entry, looked up): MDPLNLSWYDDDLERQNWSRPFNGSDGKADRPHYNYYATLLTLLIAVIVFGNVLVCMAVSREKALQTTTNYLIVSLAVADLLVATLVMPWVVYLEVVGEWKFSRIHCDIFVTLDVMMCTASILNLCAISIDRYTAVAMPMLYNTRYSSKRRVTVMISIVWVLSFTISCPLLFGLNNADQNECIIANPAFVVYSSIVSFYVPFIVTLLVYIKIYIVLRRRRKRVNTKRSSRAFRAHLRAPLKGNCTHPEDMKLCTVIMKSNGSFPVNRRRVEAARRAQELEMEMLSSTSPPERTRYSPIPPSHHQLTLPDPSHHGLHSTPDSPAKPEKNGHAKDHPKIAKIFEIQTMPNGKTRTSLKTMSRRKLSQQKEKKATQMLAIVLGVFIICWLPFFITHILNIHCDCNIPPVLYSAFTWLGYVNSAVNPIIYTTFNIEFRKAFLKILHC
Outline: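 HEK293 cells stably expressing human DRD2, pre-treated with PDE inhibitor Ro20-1724 (0.1 mM final) and compound 10 min at room temperature, then stimulated with NKH477 (200nM […]) for 30 min. cAMP read by HTRF (665/620 nm).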

[16] = target: D(2) dopamine receptor (Homo sapiens) (UniProt P14416); test: Dopamine D2 receptor (DRD2) small molecule antagonists, cell-based qHTS assay (AID 1963595; active = well fitted inhibition curve with a large enough effect in the signal ratio in the repeat runs, with a control signal flat; the % refers to the signal ratio)
Outline: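 DRD2-HEK293; 0.1 mM Ro20-1724; cpd 10 min RT; NKH477 200 nM + quinpirole 12 nM, 30 min RT; HTRF cAMP (cAMP-d2/anti-cAMP cryptate), 665/620 nm ratio after 1 h.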

[17] = cAMP Responsive Elements (CRE) small molecule agonists, cell-based qHTS assay (AID 1963590)
Outline: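 Agonist mode qHTS in CRE-bla HEK 293T cells: compounds dosed from DMSO for 3 h at 37 C/5% CO2, followed by LiveBLAzer B/G FRET substrate for 2 h at room temperature.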

[18] = p53 small molecule agonists, cell-based qHTS assay (AID 1963582; active = well fitted activation curve with a large enough effect in the signal ratio in the repeat runs, not every such curve was filed as active; the % refers to the signal ratio)
Outline: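 Quantitative HTS in p53RE-bla cells: after a 5 h settling period, compounds delivered in DMSO were left on cells for 16 h at 37 C, and reporter induction was measured as fluorescence following 2 h substrate loading.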

[19] = target: Beta-2 adrenergic receptor (Homo sapiens) (UniProt P07550); test: Adrenergic beta2 receptor (ADRB2) small molecule agonists, cell-based qHTS assay (AID 1963593);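 note: CHO cells stably overexpressing human ADRB2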
Outline: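 CHO cells stably over-expressing ADRB2 were plated overnight at 37C, then dosed with compounds plus a stimulation mix containing 100uM IBMX and 25uM Ro-20-1724 for 0.5hr at room temperature. cAMP was measured by HTRF competition, 1hr.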

[20] = cAMP Responsive Elements (CRE) small molecule antagonists, cell-based qHTS assay (AID 1963591; active = well fitted inhibition curve with a large enough effect in the signal ratio in the repeat runs, not every such curve was filed as active; the % refers to the signal ratio)
Outline: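 Antagonist mode: test compounds are co-incubated with the adenylyl cyclase activator NKH477 (0.25 uM final) on CRE-bla HEK293T cells for 3 h at 37 °C, followed by LiveBLAzer substrate loading.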
% is set by controls: 0 for no effect and ±100 for the full control effect.

CCCOC(=O)c1ccc(C(=O)OCCC)nc1
inactive: Potency [1] | Potency [2] | outcome [3] | outcome [4] | Potency [5] | Potency [6] | Potency [7] | Potency [8] | Potency [9] | Potency [10] | Potency [11] | Potency [12] | Potency [13] | Potency [14] | Potency [15] | Potency [16]

CCCCCCCC
inactive: Potency [1] | Potency [2] | outcome [3] | outcome [4] | Potency [5] | Potency [6] | Potency [7] | Potency [8] | Potency [9] | Potency [10] | Potency [11] | Potency [12] | Potency [13] | Potency [17] | Potency [14] | Potency [15] | Potency [16]

CCOC(=O)Cc1cccc2ccccc12
inactive: Potency [1] | Potency [2] | outcome [3] | outcome [4] | Potency [5] | Potency [6] | Potency [7] | Potency [8] | Potency [18] | Potency [10] | Potency [11] | Potency [12] | Potency [13] | Potency [17] | Potency [14] | Potency [19] | Potency [15] | Potency [16]

C1CCN2C[C@@H]3C[C@@H](CN4CCCC[C@@H]34)[C@H]2C1
inactive: Potency [1] | Potency [2] | outcome [3] | outcome [4] | Potency [5] | Potency [6] | Potency [7] | Potency [8] | Potency [9] | Potency [18] | Potency [20] | Potency [14] | Potency [15]

CCCCCCCCCCCCCCCCCCOCCO
inactive: activity change, negative = cytotoxicity [1] 1.01% [at 19 µM] | activity change [2] 0.36% [at 11.8 µM, active compounds read high] | activation [3] 1.36% [at 15.8 µM] | activation [4] 0.568% [at 11.8 µM] | activation [5] 4.4% [at 13.5 µM] | activation [6] 0.0249% [at 13.6 µM] | activity change, negative = cytotoxicity [7] -1.11% [at 13.5 µM] | activity change, negative = cytotoxicity [8] 2.48% [at 13.5 µM] | activity change, negative = cytotoxicity [9] 16.5% [at 13.5 µM] | activity, negative = inhibition [10] -22.3% [at 12.7 µM] | activation [11] -2.03% [at 15.9 µM] | activity, negative = inhibition [12] -0.0015% [at 12.6 µM] | activation [13] -0.156% [at 15.8 µM] | activation [17] 3.72% [at 19 µM] | activity change, negative = inhibition [20] 0.259% [at 18.9 µM] | activity change, negative = inhibition [14] -12.3% [at 19 µM] | activation [15] -2.91% [at 19 µM] | activity change, negative = inhibition [16] -0.251% [at 18.9 µM]

CC(=O)N(CC(O)CN(C(C)=O)c1c(I)c(C(=O)NCC(O)CO)c(I)c(C(=O)NCC(O)CO)c1I)c1c(I)c(C(=O)NCC(O)CO)c(I)c(C(=O)NCC(O)CO)c1I (configuration not stated)
inactive: Potency [1] | Potency [2] | outcome [3] | outcome [4] | Potency [5] | Potency [6] | Potency [7] | Potency [8] | Potency [9] | Potency [18] | Potency [11] | Potency [12] | Potency [13] | Potency [17] | Potency [20] | Potency [14] | Potency [19] | Potency [15] | Potency [16]

C=C/C(C)=C/C/C=C(\C)CCC=C(C)C
inactive: Potency [1] | Potency [2] | outcome [3] | outcome [4] | Potency [5] | Potency [6] | Potency [7] | Potency [8] | Potency [9] | Potency [10] | Potency [12] | Potency [13] | Potency [14] | Potency [19] | Potency [15] | Potency [16]
